In PubChem BioAssay AID488969 (Vanderbilt High Throughput Screening Facility, 2010):
Over roughly 110,000 compounds, “z-score” has its median near -0.1; the highest 2% begin near 2. This is one part of a sample in which the highest values are shown more often than they occur. The source made the active and inactive calls.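 Rule for the calls: active = z-score in the third read window above 3 or below -3; inactive = the rest.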

molecular target: Metabotropic glutamate receptor 8 (Rattus norvegicus) (UniProt P70579); assay: mGluR8 Gi/Go-coupled signaling modulation – cell-based, rat, thallium flux, HTS, primary screen (AID 488969); conditions: HEK293 rat mGluR8, GIRK (G protein-gated inwardly rectifying potassium channel) thallium flux, FluoZin2; at 10 µM; stronger effect = higher value; submaximal glutamate (EC20) added with thallium
Sequence (P70579 whole entry, looked up): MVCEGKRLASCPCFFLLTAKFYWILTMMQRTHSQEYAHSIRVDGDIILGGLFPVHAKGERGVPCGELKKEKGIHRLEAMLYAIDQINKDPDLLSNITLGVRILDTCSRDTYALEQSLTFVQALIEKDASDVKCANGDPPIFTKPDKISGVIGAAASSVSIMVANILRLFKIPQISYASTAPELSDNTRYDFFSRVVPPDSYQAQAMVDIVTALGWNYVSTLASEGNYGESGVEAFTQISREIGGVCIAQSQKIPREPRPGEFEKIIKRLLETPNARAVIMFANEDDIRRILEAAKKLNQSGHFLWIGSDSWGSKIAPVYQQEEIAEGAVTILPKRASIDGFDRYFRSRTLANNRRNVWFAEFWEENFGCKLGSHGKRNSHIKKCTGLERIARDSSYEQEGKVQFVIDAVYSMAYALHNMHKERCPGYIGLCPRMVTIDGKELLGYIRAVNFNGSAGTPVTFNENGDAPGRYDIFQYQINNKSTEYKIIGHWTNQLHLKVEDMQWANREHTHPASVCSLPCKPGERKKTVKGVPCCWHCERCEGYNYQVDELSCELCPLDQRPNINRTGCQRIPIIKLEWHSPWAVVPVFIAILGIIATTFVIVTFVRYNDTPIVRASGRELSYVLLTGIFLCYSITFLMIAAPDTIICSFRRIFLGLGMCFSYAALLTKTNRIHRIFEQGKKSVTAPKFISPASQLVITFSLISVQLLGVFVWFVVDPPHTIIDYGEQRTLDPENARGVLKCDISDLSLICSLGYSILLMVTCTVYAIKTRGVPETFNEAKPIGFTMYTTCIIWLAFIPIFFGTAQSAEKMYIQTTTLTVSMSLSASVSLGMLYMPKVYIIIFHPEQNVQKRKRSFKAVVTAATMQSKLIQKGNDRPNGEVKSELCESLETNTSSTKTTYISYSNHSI

In order of falling z-score:
1. Cc1ccccc1N1C(=O)C(Oc2ccc(Cl)cc2)C1CNCCCOC(C)C (stereo not drawn)  2.95
2. CCOC(=O)C1CCCN(C(=O)CSc2nccn2C)C1 (stereo not drawn)  2.87
3. CCOC(=O)CSc1n[nH]c(NC(=O)c2cccc(C)c2)n1  2.67
4. O=C(NNc1nc2ccccc2nc1C(F)(F)F)c1ccccc1  2.44
5. O=C(NCC1CCCO1)c1c(O)c2c([nH]c1=O)CCCC2 (stereo not drawn)  2.44
6. CC(=O)c1ccc(N2CCCC2)c(F)c1  2.4
7. C=C(C)C1CC=C(C)/C(=N/NC(=S)Nc2ccccc2)C1 (stereo not drawn)  2.35
8. O=C(NNc1c2ccccc2nc2ccccc12)c1ccc(O)cc1  2.21
9. CCOC(=O)C1CCCN(C(=O)Cn2sc3nc(C)cc(C)c3c2=O)C1 (stereo not drawn)  2.2
10. C=C(C)C1CC=C(C)/C(=N/NC(=O)CNc2ccc(OCC)cc2)C1 (stereo not drawn)  1.99
11. O=C(NCC1CCCO1)C1CC1(c1ccccc1)c1ccccc1 (stereo not drawn)  1.76
12. Cc1ccc(F)c(NC(=O)C2CCCCC2C(=O)O)c1 (stereo not drawn)  1.59
13. CCCNCC1C(Oc2ccc(Cl)cc2)C(=O)N1c1ccccc1C (stereo not drawn)  1.55
14. C=C(C)C1CC=C(C)/C(=N/NC(=O)COc2ccc(C)cc2)C1 (stereo not drawn)  1.47
15. Cc1cc(C)c(OCCCCCNCCO)c(C)c1  1.43
16. C=C(C)C1CC=C(C)/C(=N/NC(=O)COc2ccccc2C)C1 (stereo not drawn)  1
17. C=C(C)C1CC=C(C)/C(=N\NC(=S)Nc2ccc(C)cc2)C1 (stereo not drawn)  0.799
18. C[N+](C)(C)CCNC(=O)c1c(O)c2c([nH]c1=O)CCCC2  0.798
19. CCOC(=O)CSc1n[nH]c(NC(=O)c2ccccc2)n1  0.788
20. CCc1ccccc1NC(=O)CSc1nc2n[nH]c(C)c2c(=N)n1-c1cccc(OC)c1  0.747
21. COc1cccc(Nc2ccc(C(=O)O)cc2[N+](=O)[O-])c1  0.594
22. O=C(Nc1ccccc1)c1cccnc1N1CCCC1  0.569
23. S=c1[nH]c2ccc(Cl)cc2[nH]1  0.488
24. COc1ccc(CC(=O)NCCc2ccc(S(N)(=O)=O)cc2)cc1  0.445
25. CCOc1ccc2[nH]c(=O)c(C(c3nnnn3C3CCCCC3)N3CCN(CC)CC3)cc2c1 (stereo not drawn)  0.408
26. Cc1ccc(C)c(Nc2nc3nonc3nc2N2CCOCC2)c1  0.382
27. CCc1ccc(NC(=O)CSc2nc3n[nH]c(C)c3c(=N)n2-c2cccc(OC)c2)cc1  0.339
28. FC(F)(F)c1nc2ccccc2nc1N/N=C\c1ccccc1  0.3
29. CCCCOc1ccc(-c2nc(=S)[nH][nH]2)cc1  0.294
30. C=C(C)[C@H]1CC=C(C)/C(=N/NC(=O)CNc2ccccc2OC)C1  0.284
31. COCCCNCC1C(Oc2ccc(Cl)cc2)C(=O)N1c1ccccc1C (stereo not drawn)  0.258
32. Cc1ccc(C(=O)NN(C)c2nc3ccccc3nc2C(F)(F)F)cc1  0.198
33. COC(=O)c1ccccc1NC(=O)CN(C)S(=O)(=O)c1ccc(OC)cc1  0.195
34. CC1=C(C(=O)N2CCCCC2)C(c2cccs2)C2=C(CCCC2=O)N1 (stereo not drawn)  0.187
35. S=c1[nH]nc(Cc2sc(-c3ccccc3)nc2-c2ccccc2)o1  0.186
36. CC(OC(=O)c1nsc(Cl)c1Cl)C(=O)NC(C)(C)C (stereo not drawn)  0.181
37. COC(=O)c1cc(C(=O)OC)cc(N2C(=O)CC(Sc3nc(C)cc(C)n3)C2=O)c1 (stereo not drawn)  0.178
38. Cc1n[nH]c(C)c1SCC(=O)Nc1ccc(F)cc1  0.159
39. Cc1cc(OCC(=O)Nc2ccc(F)c(F)c2)nc(C(C)C)n1  0.156
40. Cc1cccc(N2CCN(C(=O)Cn3sc4nc(C)cc(C)c4c3=O)CC2C)c1 (stereo not drawn)  0.149
41. CCCCC(=O)Nc1cc(C(=O)NCCc2ccccc2)ccc1Cl  0.145
42. Cc1ccc(S(=O)(=O)N2CCC(C(=O)N3CCC(C(=O)NCC4CCCO4)CC3)CC2)cc1 (stereo not drawn)  0.137
43. O=C(NCCc1ccccc1F)/C(=C/c1cccnc1)NC(=O)c1ccccc1  0.0991
44. C=C(C)C1CC=C(C)/C(=N\NC(=O)CNc2ccccc2OC)C1 (stereo not drawn)  0.0831
45. C=C(C)C1CC=C(C)/C(=N/NC(=O)COc2cccc3ccccc23)C1 (stereo not drawn)  0.0808
46. CCC(=O)c1ccc(N2CCCC2)c(F)c1  0.0378
47. CCOC(=O)C1CCCN(C(=O)COc2ccccc2O)C1 (stereo not drawn)  0.0285
48. O=C(NNc1c2ccccc2nc2ccccc12)c1ccc(O)cc1O  0.0188
49. COc1ccc(CNC(=O)CN(Cc2ccc(C)cc2)S(=O)(=O)c2ccc(Cl)cc2)cc1  0.0059
50. COc1ccccc1Nc1nc2nonc2nc1N1CCC(C)CC1  -0.00241
51. Fc1ccc(/C=C2\CCCC3=C2NC(=S)NC3c2ccc(F)cc2)cc1 (stereo not drawn)  -0.0195
52. CC1SC(c2ccc(Cl)cc2Cl)NC1=O (stereo not drawn)  -0.0303
53. COc1ccccc1OCc1ccc(C(=O)NN)cc1  -0.037
54. CCN1CCCC1CNC(=O)c1c(O)c2c([nH]c1=O)CCCC2 (stereo not drawn)  -0.0826
55. N#CC1(C#N)C2=C(CCCC2)NC(c2ccccc2)C1(C#N)C#N (stereo not drawn)  -0.0942
56. Cc1ccc(-n2nnnc2SCC(=O)c2ccc3c(c2)NC(=O)CO3)c(C)c1  -0.0959
57. Cn1ccc(C(=O)N2CCCc3ccccc32)n1  -0.0997
58. CCCN1C(=O)/C(=C/c2ccco2)SC1=Nc1ccc(OC)cc1  -0.105
59. O=C(c1cccc(Br)c1)c1cn(-c2ccccc2)nc1C(=O)c1ccccc1  -0.106
60. O=C(Nc1ccccc1)c1c(F)c(F)c(F)c(F)c1F  -0.122
61. CCOC(=O)CSc1n[nH]c(NC(=O)c2cccc(C(F)(F)F)c2)n1  -0.122
62. CC(=O)SC(C)CC(=O)NCc1ccccc1 (stereo not drawn)  -0.123
63. O=C(NNS(=O)(=O)c1ccccc1)C1CCN(S(=O)(=O)c2ccc(Cl)cc2)CC1  -0.131
64. O=C(CCS(=O)(=O)Cc1ccccc1)N1CCc2ccccc2C1  -0.136
65. O=C(Nc1ccc2c(c1)OCO2)c1cc2nc(C3CC3)cc(C(F)(F)F)n2n1  -0.167
66. CC1CCN(c2nc3ccccc3nc2N2CCC(C)CC2)CC1  -0.169
67. Cc1nc(NC(=O)c2ccc(Cl)cc2)sc1-c1csc(Nc2cccc(F)c2)n1  -0.184
68. c1cncc(-c2nc3ccccc3[nH]2)c1  -0.186
69. CCCCCCCCCc1nc(N)n[nH]1  -0.191
70. O=C(NNc1c2ccccc2nc2ccccc12)c1cccc(O)c1  -0.199
71. Cc1ccc(C2(C)NC(=O)N(CC(=O)Nc3c(C)n(C)n(-c4ccccc4)c3=O)C2=O)cc1 (stereo not drawn)  -0.208
72. O=C1CCC([N+](=O)[O-])C(c2ccc(Cl)cc2Cl)N1 (stereo not drawn)  -0.219
73. C/C(=N/NC(=O)Cc1cccc2ccccc12)c1cccs1  -0.221
74. CCc1ccc2nc(-c3cccc(C)c3)nc(SCC(=O)NCC3CCCO3)c2c1 (stereo not drawn)  -0.227
75. CSc1nc2cc(Cl)ccc2s1  -0.233
76. CCOC(=O)c1cc(-c2ccc(C#N)cc2)nc2c1c(C)nn2CCC#N  -0.234
77. O=C1c2ccccc2C(Nc2ccc(S(=O)(=O)N3CCOCC3)cc2)N1c1ccccn1 (stereo not drawn)  -0.244
78. CC(=O)c1cc2c(cc1NC(=O)c1cc3nc(C(C)C)cc(C(F)(F)F)n3n1)OCO2  -0.248
79. C=C(C)C1CC=C(C)/C(=N/NC(=O)CNc2ccc(C)cc2C)C1 (stereo not drawn)  -0.284
80. Cc1ccc(S(=O)(=O)NNc2nc3ccccc3nc2C(F)(F)F)cc1  -0.286
81. Cc1nn(Cc2ccc(Br)cc2)c(C)c1NC(=O)c1nn(C)cc1Cl  -0.296
82. COC(=O)c1ccc(N2C(=O)CC(SCCN)C2=O)cc1 (stereo not drawn)  -0.299
83. Cc1noc(C(=O)NCc2ccccc2)c1Cl  -0.324
84. CCOc1cc(C(=O)OCC(=O)c2c(C)[nH]c3ccccc23)ccc1OCC(=O)N1CCOCC1  -0.335
85. C=C(C)C1CC=C(C)/C(=N\NC(=O)CCc2ccccc2)C1 (stereo not drawn)  -0.339
86. COc1ccc(/C=C/C(=O)NC(C)C)cc1Br  -0.339
87. COc1ccccc1C(=O)NCC1CCN(c2ccc(S(=O)(=O)N3CCOCC3)cc2)CC1  -0.35
88. O=C(Oc1ccc(N2C(=O)CCC2=O)cc1)c1ccco1  -0.374
89. CCCOc1ccc(C(=O)N2CCCC2)cc1OC  -0.411
90. Cc1cc(C)c2c(=O)n(CC(=O)N3CCC(N4CCCCC4)CC3)sc2n1  -0.421
91. CCC(=O)c1ccc(N2CCCCCC2)c(F)c1  -0.499
92. COc1ccc(CN(C)CC(=O)Nc2cc(OC)c([N+](=O)[O-])cc2C)c(OC)c1  -0.503
93. CC(=O)N(/N=C1\Sc2ccccc2C1=O)c1ccc(C)cc1C  -0.638
94. O=c1c(CN2CCN(Cc3ccccc3)CC2)coc2ccc(Cl)cc12  -0.714
95. O=c1[nH]cnc2c1sc1nc3c(c(-c4ccc(Cl)cc4)c12)CCC3  -0.722
96. CNC(=O)C1=C(C)Nc2nc3ccccc3n2C1c1cccc(OC)c1 (stereo not drawn)  -0.775
97. CCOC(=O)c1cc(-c2ccc(OC)cc2)nc2c1c(C)nn2CCC#N  -0.93
98. COc1ccccc1N(CC(=O)Nc1ccccc1C(=O)NC(C)C)S(C)(=O)=O  -0.955
99. CCOC(=O)C1CCCN(C(=O)CSCc2ccccc2)C1 (stereo not drawn)  -1.22
100. O=C(NNc1nc(-c2ccccc2)cs1)c1ccccc1  -1.53
101. CCn1c(COc2ccccc2C)nc2ccccc21  -1.56

`S=c1[nH]c2cc(Cl)ccc2s1` was tested, and the z-score was 14.9 (active).
For `CC(C)c1cc(C(F)(F)F)n2nc(C(=O)Nc3ccc4c(c3)OCO4)cc2n1`, the z-score was 4.57 (active).
In the case of `Cc1ccc(C(=O)NNc2nc3ccccc3nc2C(F)(F)F)cc1`, the z-score is reported as 5.19 (active).
In the case of `C=C(C)C1CC=C(C)/C(=N/NC(=O)COc2ccccc2Cl)C1` (stereo not drawn), the z-score is reported as 12.4 (active).
In the case of `C=C(C)C1CC=C(C)/C(=N/NC(=O)COc2cccc(C)c2)C1` (stereo not drawn), the z-score is reported as 8.9 (active).
In the case of `CCOC(=O)c1cc(-c2ccc(Cl)cc2)nc2c1c(C)nn2CCC#N`, the z-score is reported as 3.13 (active).
With `COC(=O)c1ccc(N2C(=O)CC(Sc3n[nH]c(C)n3)C2=O)cc1` (stereo not drawn) the z-score was 4.88 (active).
In the case of `C=CCCCCCCCCc1nc(=S)[nH][nH]1`, the z-score is reported as 9.76 (active).
`CCCCCCCCc1nc(=S)[nH][nH]1` was tested, and the z-score was 15.3 (active).
In the case of `Cc1ccccc1Nc1nc2nonc2nc1N1CCOCC1`, the z-score is reported as 6.03 (active).
In the case of `CC1CCN(c2ncccc2C(=O)O)CC1`, the z-score is reported as 4.14 (active).
In the case of `COc1cccc(-n2c(SCC(=O)NCCC3=CCCCC3)nc3n[nH]c(C)c3c2=N)c1`, the z-score is reported as 8.62 (active).
